# Assay results published in paper PMC12864922, “TDP-43 directly inhibits mRNA accumulation in neurites through modulation of mRNA stability”.
# Positions count from the first letter of the chain named. In all, about 9,900 sequences were measured (“r (bound/input frequency ratio)”: median about 0.7, highest 2% from about 6.5 on). The sample holds the highest values, similar sequences and a random draw of the others, so the mix is not that of the screen.
# B1: ENSMUSG00000058297.451|Spock2 (ssRNA)
# RNA: GGGAGUUCUACAGUCCGACGAUCGCUUCGAUAUCCGCAUGCUAAGCAAGCUUCGUGUUUCCUCAGGAGCAAGGUCACACAGGUCAGAUUAUUGUCGGUCCUGCGGGCCUCAUCCUUGAAUAAGCUGCCUGCCCAGUUCCUCCAUCCGUGUUCCUGCCUGCUCCCGUUCCCUUGUUGCGGGCAGGAGAGGUAGGGCUGUGUUGGAAAGAGUUCAACCAAAUUACGGCAGCACCACAUCUUGCCGAGCCCUGGAGCUGCCCUACUAAGAGCCUCCUUAGCCCUGGGUGCUGGGAAGGAUGGUGUACUCUUGCGGUCGCACUAGUGUGGAAUUCUCGGGUGUCAAGG
# B2: ENSMUSG00000061578.871|Ksr2 (ssRNA)
# RNA: GGGAGUUCUACAGUCCGACGAUCGCUUCGAUAUCCGCAUGCUAUUAGGUCAGAGGUAUCAAUACAUCUCCGGAAACAUCGUCACAGAUACCUAGAGGUACUUCAUUGAUCCCUUGAAAAGCAUGUCUUAAUUCUGUUAAGAUGUCAAUCAAGAUUACACAUCUCACUGCUUCACAGGCCAUCAGGGCCCCAUUCUGAGGUCCUGGGACACUACCCAAACCCUAGCACUCUCCCAGUGACUCUCCUAUGAGUACAUAUGCCAUCCUGCUUCCUUUGUGGCAAAACCCUGGGUCACCCAGAGACACUCUUGCGGUCGCACUAGUGUGGAAUUCUCGGGUGUCAAGG
# B3: ENSMUSG00000058297.468|Spock2 (ssRNA)
# RNA: GGGAGUUCUACAGUCCGACGAUCGCUUCGAUAUCCGCAUGCUACGUGUUCCUGCCUGCUCCCGUUCCCUUGUUGCGGGCAGGAGAGGUAGGGCUGUGUUGGAAAGAGUUCAACCAAAUUACGGCAGCACCACAUCUUGCCGAGCCCUGGAGCUGCCCUACUAAGAGCCUCCUUAGCCCUGGGUGCUGGGAAGGAUGGUGUACGUUGGGGAAGUUUGAGGUUGGAGAGAGUAAAUGUGCCUUGAGAGACCACUCAGAGGUCCCAGGAGGAACGGGGGCGGGGCUUAGCCUGGGAGUUCUGGCAGCUCUUGCGGUCGCACUAGUGUGGAAUUCUCGGGUGUCAAGG
# B4: ENSMUSG00000058297.472|Spock2|27:31 (ssRNA)
# RNA: GGGAGUUCUACAGUCCGACGAUCGCUUCGAUAUCCGCAUGCUACUUGUUGCGGGCAGGAGAGGUAGGGCACACAUGGAAAGAGUUCAACCAAAUUACGGCAGCACCACAUCUUGCCGAGCCCUGGAGCUGCCCUACUAAGAGCCUCCUUAGCCCUGGGUGCUGGGAAGGAUGGUGUACGUUGGGGAAGUUUGAGGUUGGAGAGAGUAAAUGUGCCUUGAGAGACCACUCAGAGGUCCCAGGAGGAACGGGGGCGGGGCUUAGCCUGGGAGUUCUGGCAGGAGGCAAAGUUGGUGAGAGUCCUGCUCUUGCGGUCGCACUAGUGUGGAAUUCUCGGGUGUCAAGG
# B5: ENSMUSG00000058297.474|Spock2 (ssRNA)
# RNA: GGGAGUUCUACAGUCCGACGAUCGCUUCGAUAUCCGCAUGCUAAGGAGAGGUAGGGCUGUGUUGGAAAGAGUUCAACCAAAUUACGGCAGCACCACAUCUUGCCGAGCCCUGGAGCUGCCCUACUAAGAGCCUCCUUAGCCCUGGGUGCUGGGAAGGAUGGUGUACGUUGGGGAAGUUUGAGGUUGGAGAGAGUAAAUGUGCCUUGAGAGACCACUCAGAGGUCCCAGGAGGAACGGGGGCGGGGCUUAGCCUGGGAGUUCUGGCAGGAGGCAAAGUUGGUGAGAGUCCUGGGACAUCUUACCCUCUUGCGGUCGCACUAGUGUGGAAUUCUCGGGUGUCAAGG
# B6: ENSMUSG00000058297.473|Spock2|21:25 (ssRNA)
# RNA: GGGAGUUCUACAGUCCGACGAUCGCUUCGAUAUCCGCAUGCUAGCGGGCAGGAGAGGUAGGGCACACAUGGAAAGAGUUCAACCAAAUUACGGCAGCACCACAUCUUGCCGAGCCCUGGAGCUGCCCUACUAAGAGCCUCCUUAGCCCUGGGUGCUGGGAAGGAUGGUGUACGUUGGGGAAGUUUGAGGUUGGAGAGAGUAAAUGUGCCUUGAGAGACCACUCAGAGGUCCCAGGAGGAACGGGGGCGGGGCUUAGCCUGGGAGUUCUGGCAGGAGGCAAAGUUGGUGAGAGUCCUGGGACAUCUCUUGCGGUCGCACUAGUGUGGAAUUCUCGGGUGUCAAGG
# B7: ENSMUSG00000058297.470|Spock2 (ssRNA)
# RNA: GGGAGUUCUACAGUCCGACGAUCGCUUCGAUAUCCGCAUGCUAUGCUCCCGUUCCCUUGUUGCGGGCAGGAGAGGUAGGGCUGUGUUGGAAAGAGUUCAACCAAAUUACGGCAGCACCACAUCUUGCCGAGCCCUGGAGCUGCCCUACUAAGAGCCUCCUUAGCCCUGGGUGCUGGGAAGGAUGGUGUACGUUGGGGAAGUUUGAGGUUGGAGAGAGUAAAUGUGCCUUGAGAGACCACUCAGAGGUCCCAGGAGGAACGGGGGCGGGGCUUAGCCUGGGAGUUCUGGCAGGAGGCAAAGUUGCUCUUGCGGUCGCACUAGUGUGGAAUUCUCGGGUGUCAAGG
# B8: ENSMUSG00000058297.469|Spock2 (ssRNA)
# RNA: GGGAGUUCUACAGUCCGACGAUCGCUUCGAUAUCCGCAUGCUACCUGCCUGCUCCCGUUCCCUUGUUGCGGGCAGGAGAGGUAGGGCUGUGUUGGAAAGAGUUCAACCAAAUUACGGCAGCACCACAUCUUGCCGAGCCCUGGAGCUGCCCUACUAAGAGCCUCCUUAGCCCUGGGUGCUGGGAAGGAUGGUGUACGUUGGGGAAGUUUGAGGUUGGAGAGAGUAAAUGUGCCUUGAGAGACCACUCAGAGGUCCCAGGAGGAACGGGGGCGGGGCUUAGCCUGGGAGUUCUGGCAGGAGGCACUCUUGCGGUCGCACUAGUGUGGAAUUCUCGGGUGUCAAGG
# B9: ENSMUSG00000058297.472|Spock2 (ssRNA)
# RNA: B4 RNA with A70U, C71G, A72U, C73G, A74U
# B10: ENSMUSG00000058297.471|Spock2 (ssRNA)
# RNA: GGGAGUUCUACAGUCCGACGAUCGCUUCGAUAUCCGCAUGCUACGUUCCCUUGUUGCGGGCAGGAGAGGUAGGGCUGUGUUGGAAAGAGUUCAACCAAAUUACGGCAGCACCACAUCUUGCCGAGCCCUGGAGCUGCCCUACUAAGAGCCUCCUUAGCCCUGGGUGCUGGGAAGGAUGGUGUACGUUGGGGAAGUUUGAGGUUGGAGAGAGUAAAUGUGCCUUGAGAGACCACUCAGAGGUCCCAGGAGGAACGGGGGCGGGGCUUAGCCUGGGAGUUCUGGCAGGAGGCAAAGUUGGUGAGACUCUUGCGGUCGCACUAGUGUGGAAUUCUCGGGUGUCAAGG
# B11: ENSMUSG00000058297.474|Spock2|15:19 (ssRNA)
# RNA: B5 RNA with U58A, G59C, U60A, G61C, U62A
# B12: ENSMUSG00000058297.471|Spock2|33:37 (ssRNA)
# RNA: B10 RNA with U76A, G77C, U78A, G79C, U80A
# B13: ENSMUSG00000058297.473|Spock2 (ssRNA)
# RNA: B6 RNA with A64U, C65G, A66U, C67G, A68U
# B14: ENSMUSG00000058297.470|Spock2|39:43 (ssRNA)
# RNA: B7 RNA with U82A, G83C, U84A, G85C, U86A
# Molecular target: TDP-43 (Homo sapiens, UniProt Q13148 1-414)
# Test: RNA Bind-n-Seq with designed 260-mer pool; 25 mM Tris-HCl, 150 mM KCl, 3 mM MgCl2, BSA (printed 500 mg/mL), 20 units/mL SUPERase IN; pH not stated; 500 nM RNA pool, 1 h, 4 C; TDP-43 5, 50, 500 nM; high values mean tight binding
# Conditions: protein: recombinant; tags: SBP (GST cleaved off with PreScission; pGEX-GST-SBP)
# Method in brief: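 Streptavidin beads captured recombinant SBP-tagged TDP-43 at 5, 50 or 500 nM, and the beads were incubated for 1 h at 4 °C with 500 nM of an in vitro-transcribed pool of 260-nt 3′ UTR oligos in 25 mM Tris-HCl, 150 mM KCl, 3 mM MgCl2, BSA and SUPERase IN. After washing, bound RNA was eluted with biotin, reverse transcribed, PCR-amplified and sequenced. Binding is reported as R, the mapped-read-normalized abundance of each oligo in the bound sample divided by its abundance in the input. Two independent protein batches served as duplicates.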
# TDP-43, sequence (Q13148 whole entry): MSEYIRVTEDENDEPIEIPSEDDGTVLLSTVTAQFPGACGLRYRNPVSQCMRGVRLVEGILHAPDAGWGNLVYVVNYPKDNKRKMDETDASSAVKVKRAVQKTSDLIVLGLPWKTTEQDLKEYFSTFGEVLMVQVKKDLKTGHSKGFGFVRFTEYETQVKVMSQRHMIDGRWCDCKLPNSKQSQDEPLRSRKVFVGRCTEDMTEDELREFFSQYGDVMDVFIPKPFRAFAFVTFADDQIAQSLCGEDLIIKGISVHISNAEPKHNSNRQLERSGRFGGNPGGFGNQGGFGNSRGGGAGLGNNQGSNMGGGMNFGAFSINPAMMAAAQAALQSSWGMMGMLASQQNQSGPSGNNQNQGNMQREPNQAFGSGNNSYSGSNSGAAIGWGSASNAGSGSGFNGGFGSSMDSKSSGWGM
row,Binder,binding signal
1,B1,0.383 R (bound/input frequency ratio)
2,B2,0.301 R (bound/input frequency ratio)
3,B3,3.47 R (bound/input frequency ratio)
4,B4,4.63 R (bound/input frequency ratio)
5,B5,5.67 R (bound/input frequency ratio)
6,B6,3.59 R (bound/input frequency ratio)
7,B7,8.94 R (bound/input frequency ratio)
8,B8,2.58 R (bound/input frequency ratio)
9,B9,7.38 R (bound/input frequency ratio)
10,B10,7.28 R (bound/input frequency ratio)
11,B11,3.2 R (bound/input frequency ratio)
12,B12,4.19 R (bound/input frequency ratio)
13,B13,6.95 R (bound/input frequency ratio)
14,B14,5.26 R (bound/input frequency ratio)
